The source of these data is PubChem BioAssay (NCATS).

Values joined by “and” are separate entries in the source; they are usually repeats but may differ in a detail not shown here. Equal values may be shown once. Inconclusive results are not listed. Active and inactive are the calls of the source. Calls come from the whole dose curve; as a rule, active = well fitted curve in the direction sought with a large enough effect; inconclusive = small, poorly fitted or top-dose-only effect, or another doubt; inactive = no such curve, though single readings can be large; an effect the other way counts as inactive or inconclusive.

A short description of assay [1]: qHTS of pediatric cancer cell lines to identify multiple opportunities for drug repurposing: Primary screen for SJ-GBM2 cells (AID 1347091). The following applies: SJ-GBM2 viability, CellTiter-Glo luminescence, 48 h; series mostly up to 46 µM. Summed up: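 Viability measured as metabolically active cells via CellTiter-Glo luminescence following 48 hours of compound exposure, 11-point dilutions in confirmatory testing. 500-1,000 cells/well plated 5 hours before dosing; controls were DMSO and 2.3 µM bortezomib.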

Assay [2] in a line: qHTS of pediatric cancer cell lines to identify multiple opportunities for drug repurposing: Primary screen for SK-N-MC cells (AID 1347093). Note: potency is the fitted concentration of half-maximal effect. The following applies: SK-N-MC viability, CellTiter-Glo luminescence, 48 h; series mostly up to 46 µM. Summed up:
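Metabolically active cells were quantified by ATP-dependent luminescence (CellTiter-Glo, 15 min at room temperature) following 48 h treatment. Cells had been plated at 500-1,000 per well and settled for 5 h beforehand.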

Assay [3] is described as follows: qHTS of pediatric cancer cell lines to identify multiple opportunities for drug repurposing: Primary screen for BT-37 cells (AID 1347094). Note: potency is the fitted concentration of half-maximal effect. The following applies: BT-37 viability, CellTiter-Glo luminescence, 48 h; series mostly up to 57.3 µM. Summed up:
(§1)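 Quantitative HTS format: each compound titrated (MIPE 11 points from 0.78 nM, NPC 8 points from 0.59 nM) onto cells plated 5 hours earlier. After 48 h at 37 degrees C, CellTiter-Glo luminescence was recorded.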
For orientation: Quantitative high-throughput screening tests each substance at several concentrations.

A short description of assay [4]: qHTS of pediatric cancer cell lines to identify multiple opportunities for drug repurposing: Primary screen for NB-EBc1 cells (AID 1347095). Note: potency is the fitted concentration of half-maximal effect. The following applies: NB-EBc1 neuroblastoma viability, CellTiter-Glo luminescence, 48 h; series mostly up to 46 µM. Summed up:
as §1

A short description of assay [5]: qHTS of pediatric cancer cell lines to identify multiple opportunities for drug repurposing: Primary screen for U-2 OS cells (AID 1347096). Note: nearly all actives have a fitted effect of over 50% in size. The settings on record: U-2 OS viability, CellTiter-Glo luminescence, 48 h; series mostly up to 46 µM. In outline: (§2)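 Viability after 48 h compound treatment at 37C, 500-1,000 cells/well, read as ATP luminescence with CellTiter-Glo. Primary screens used 11-point (MIPE, 0.78 nM-46 µM) or 8-point (NPC, 0.59 nM-46 µM) final concentrations; follow-up screens used 11-point dilutions.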

A short description of assay [6]: qHTS of pediatric cancer cell lines to identify multiple opportunities for drug repurposing: Primary screen for Saos-2 cells (AID 1347097). Note: nearly all actives have a fitted effect of over 40% in size. Note: potency is the fitted concentration of half-maximal effect. The following applies: Saos-2 viability, CellTiter-Glo ATP luminescence, 48 h; series mostly up to 46 µM. In outline:
as §1

A short description of assay [7]: qHTS of pediatric cancer cell lines to identify multiple opportunities for drug repurposing: Primary screen for SK-N-SH cells (AID 1347098). Note: nearly all actives have a fitted effect of over 65% in size. Note: potency is the fitted concentration of half-maximal effect. The following applies: SK-N-SH viability, CellTiter-Glo luminescence, 48 h; series mostly up to 57 µM. In outline:
(§3)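 Cells (500-1,000/well) rested 5 h, then received compounds for 48 h; metabolically active cells were measured by CellTiter-Glo luminescence. Final concentrations spanned up to 46 µM (MIPE, 11-point) or 0.59 nM-46 µM (NPC, 8-point) in primary screens, 11-point in follow-ups.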

Assay [8] in a line: qHTS of pediatric cancer cell lines to identify multiple opportunities for drug repurposing: Primary screen for NB1643 cells (AID 1347099). Note: nearly all actives have a fitted effect of over 50% in size. Note: potency is the fitted concentration of half-maximal effect. The following applies: NB1643 neuroblastoma viability, CellTiter-Glo luminescence, 48 h; series mostly up to 46 µM. Summed up: as §1
The nature of assay [9]: qHTS of pediatric cancer cell lines to identify multiple opportunities for drug repurposing: Primary screen for LAN-5 cells (AID 1347100). Note: potency is the fitted concentration of half-maximal effect. The settings on record: LAN-5 neuroblastoma viability, CellTiter-Glo luminescence, 48 h; series mostly up to 46 µM. Summed up: as §2
Assay [10] can be described thus: qHTS of pediatric cancer cell lines to identify multiple opportunities for drug repurposing: Primary screen for BT-12 cells (AID 1347101). Note: nearly all actives have a fitted effect of over 25% in size. Note: potency is the fitted concentration of half-maximal effect. The following applies: BT-12 viability, CellTiter-Glo luminescence, 48 h; series mostly up to 57.3 µM. Summed up:
as §3

Assay [11] can be described thus: qHTS of pediatric cancer cell lines to identify multiple opportunities for drug repurposing: Primary screen for Rh18 cells (AID 1347102). Note: nearly all actives have a fitted effect of over 65% in size. The settings on record: Rh18 rhabdomyosarcoma viability, CellTiter-Glo luminescence, 48 h; series mostly up to 46 µM. In outline:
as §2

Assay [12] is described as follows: qHTS of pediatric cancer cell lines to identify multiple opportunities for drug repurposing: Primary screen for OHS-50 cells (AID 1347103). Note: nearly all actives have a fitted effect of over 40% in size. Note: potency is the fitted concentration of half-maximal effect. The settings on record: OHS-50 osteosarcoma viability, CellTiter-Glo luminescence, 48 h; series mostly up to 57.3 µM. Summed up: as §3
Assay [13] in a line: qHTS of pediatric cancer cell lines to identify multiple opportunities for drug repurposing: Primary screen for RD cells (AID 1347104). Note: nearly all actives have a fitted effect of over 55% in size. Note: potency is the fitted concentration of half-maximal effect. The settings on record: RD rhabdomyosarcoma viability, CellTiter-Glo luminescence, 48 h; series mostly up to 46 µM. In outline:
as §1

A short description of assay [14]: qHTS of pediatric cancer cell lines to identify multiple opportunities for drug repurposing: Primary screen for MG 63 (6-TG R) cells (AID 1347105). Note: nearly all actives have a fitted effect of over 50% in size. Note: potency is the fitted concentration of half-maximal effect. The following applies: MG 63 (6-TG R) viability, CellTiter-Glo, 48 h; series mostly up to 46 µM. In outline:
as §1

A short description of assay [15]: qHTS of pediatric cancer cell lines to identify multiple opportunities for drug repurposing: Primary screen for control Hh wild type fibroblast cells (AID 1347106).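 Note: a drop in luminescence marks cytotoxicity and a rise apparent proliferation; nearly all actives have a fitted effect of over 55% in size.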 The settings on record: Hh wild-type fibroblast viability, CellTiter-Glo luminescence, 48 h; series mostly up to 46 µM. In outline:
as §2

A short description of assay [16]: qHTS of pediatric cancer cell lines to identify multiple opportunities for drug repurposing: Primary screen for Rh30 cells (AID 1347107). Note: nearly all actives have a fitted effect of over 75% in size. The settings on record: Rh30 rhabdomyosarcoma viability, CellTiter-Glo luminescence, 48 h; series mostly up to 46 µM. In outline: as §2
Assay [17] can be described thus: qHTS of pediatric cancer cell lines to identify multiple opportunities for drug repurposing: Primary screen for Rh41 cells (AID 1347108).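 Note: luminescence drop marks cytotoxic hits; nearly all actives have a fitted effect of over 70% in size.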 The settings on record: Rh41 rhabdomyosarcoma viability, CellTiter-Glo luminescence, 48 h; series mostly up to 46 µM. Summed up: as §1
Assay [18] can be described thus: qHTS of pediatric cancer cell lines to identify multiple opportunities for drug repurposing: Confirmatory screen for SK-N-MC cells (AID 1347111).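 Note: potency is the fitted concentration of half-maximal effect; cells exposed to compound for 48 h before the readout; nearly all actives have a fitted effect of over 70% in size.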 The settings on record: SK-N-MC cell viability; series mostly up to 45.9 µM. Summed up:
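SK-N-MC cells at 500-1,000 cells/well in growth media were pre-incubated 5 h, then exposed to compounds at 11-point dilutions for 48 h at 37 degrees C, 5% CO2. Viability was read as CellTiter-Glo luminescence.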

A short description of assay [19]: qHTS of pediatric cancer cell lines to identify multiple opportunities for drug repurposing: Primary screen for A673 cells (AID 1347092). Note: potency is the fitted concentration of half-maximal effect; nearly all actives have a fitted effect of over 45% in size. The settings on record: A673 Ewing sarcoma viability, CellTiter-Glo ATP luminescence, 48 h; series mostly up to 46 µM. Summed up: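 Cells are plated, rested 5 h, dosed by pintool, incubated 48 h, then lysed with CellTiter-Glo and read by luminescence. DMSO is the neutral control; bortezomib at 2.3 uM final is the positive control.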

The nature of assay [20]: qHTS of pediatric cancer cell lines to identify multiple opportunities for drug repurposing: Confirmatory screen for NB1643 cells (AID 1347109). Note: potency is the fitted concentration of half-maximal effect; nearly all actives have a fitted effect of over 45% in size. The following applies: NB1643 neuroblastoma cell viability; series mostly up to 45.9 µM. In outline:
as §2

Regarding `N[C@@H](Cc1cc(I)c(Oc2cc(I)c(O)c(I)c2)c(I)c1)C(=O)O`, the Potency entry in assay [1], in [2], in [3], in [4], in assay [5] and in assay [6] was “inactive” in each case. Besides, the Potency result in assay [7], in [8], in assay [9], in [10], in assay [11] and in [12] was “inactive” each time. The Potency result in assay [13], in assay [14], in assay [15], in assay [16] and in assay [17] was “inactive” in each case.

On to `Clc1ccc(C(Cn2ccnc2)OCc2ccc(Sc3ccccc3)cc2)c(Cl)c1` (stereo not given), for which the Potency result in assay [1], in assay [3], in [4], in assay [5], in [7] and in assay [10] was “inactive” in each case. Moreover, the Potency entry in [11], in assay [12], in assay [14], in assay [15], in assay [16] and in [17] was “inactive” each time. Also, the Potency in [18] was 18.5 µM (active).

On to `CN1CCC(=C2c3ccccc3CCc3sccc32)CC1`, for which the Potency entry in assay [1], in assay [4], in [5], in assay [6], in assay [9] and in assay [14] was “inactive” throughout. Also, the Potency entry in assay [15], in assay [16] and in [17] was “inactive” in each case. Also, the Potency is 29.6 µM (active) in assay [2], 13.6 µM (active) in assay [7] and 12.3 µM (active) in [12].

Take `Cc1cccc(C)c1OCC(=O)N[C@@H](Cc1ccccc1)[C@@H](O)C[C@H](Cc1ccccc1)NC(=O)[C@H](C(C)C)N1CCCNC1=O`: the Potency was 23.5 µM (active) in [19], 29.6 µM (active) in assay [2], 20.9 µM (active) in assay [8] and 27.3 µM (active) in [12]. In addition, the Potency result in assay [5], in assay [11], in assay [14], in assay [15] and in assay [16] was “inactive” throughout.

Turning to `Cc1cc(C2CCCCC2)n(O)c(=O)c1`, the Potency in assay [19] was 2.96 µM (active); in assay [2] it was 750 nM (active) and 1.18 µM (active); in assay [3], 3.09 µM (active); in [4] it was 7.43 µM (active); in assay [6] it was 21.1 µM (active); in assay [7] it was 1.09 µM (active). Moreover, the Potency in [8] is 11.9 µM (active) and 20.9 µM (active); in [9], 7.43 µM (active); in [10], 6.92 µM (active) and 17.2 µM (active); in assay [12], 3.09 µM (active) and 4.32 µM (active); in [13], 7.5 µM (active) and 18.7 µM (active); in [14] it was 13.3 µM (active) and 23.5 µM (active). The values for the Potency in [20] and in assay [18] were 14.7 µM (active) and 5.22 µM (active), respectively. Moreover, the Potency result in assay [5] was “inactive”.

With `Cc1ccc(C)c(OCCCC(C)(C)C(=O)O)c1`, the Potency entry in assay [1], in assay [3], in [4], in assay [5], in assay [6] and in assay [7] was “inactive” throughout. In addition, the Potency entry in assay [9], in assay [11], in assay [12], in assay [13], in [14] and in [15] was “inactive” in each case. In addition, the Potency entry in [16] and in assay [17] was “inactive” throughout.
